Results reported in PubChem BioAssay (NCATS).
Results filed as inconclusive are left out. Active and inactive are the calls of the source. The call rests on the fitted dose curve; in most records, active means well fitted curve in the direction sought with a large enough effect; inconclusive means small, poorly fitted or top-dose-only effect, or another doubt; inactive means no such curve, though single readings can be large; an effect the other way counts as inactive or inconclusive.

What was measured:
[1] = qHTS of pediatric cancer cell lines to identify multiple opportunities for drug repurposing: Primary screen for MG 63 (6-TG R) cells (AID 1347105); further: nearly all actives have a fitted effect of over 50% in size; further: potency means the concentration at half of the fitted maximal effect; on activity change, negative = cytotoxic: on the % scale 0 is the no-effect control and ±100 the full control effect
Procedure, shortened: (§1)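 Luminescence from CellTiter-Glo served as readout of metabolically active cells after 48 h compound exposure. Titrations: MIPE 11-point, from 0.78 nM; NPC 8-point, from 0.59 nM (final). Concentration-response curves came straight from the primary screen.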

[2] = qHTS of pediatric cancer cell lines to identify multiple opportunities for drug repurposing: Primary screen for control Hh wild type fibroblast cells (AID 1347106); further: nearly all actives have a fitted effect of over 55% in size; further: potency means the concentration at half of the fitted maximal effect;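 on activity change, negative = cytotoxic: series mostly up to about 46 µM; on the % scale 0 is the no-effect control and ±100 the full control effect; a drop in luminescence marks cytotoxicity and a rise apparent proliferation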
Procedure, shortened: (§2)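 Cells (500-1,000/well) in growth media were settled 5 h at 37 degrees C, then given compounds for 48 h. Viability was read as CellTiter-Glo luminescence. Primary runs used MIPE at 11 points (0.78 nM-46 µM) and NPC at 8 points (0.59 nM-46 µM); follow-ups used 11 points.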

[3] = qHTS of pediatric cancer cell lines to identify multiple opportunities for drug repurposing: Primary screen for Rh30 cells (AID 1347107); further: series mostly up to about 46 µM; on the % scale 0 is the no-effect control and ±100 the full control effect; nearly all actives have a fitted effect of over 75% in size
Procedure, shortened: as §2

[4] = qHTS of pediatric cancer cell lines to identify multiple opportunities for drug repurposing: Primary screen for Rh41 cells (AID 1347108); further: nearly all actives have a fitted effect of over 70% in size; further: potency means the concentration at half of the fitted maximal effect;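 on activity change, negative = cytotoxic: series mostly up to about 46 µM; luminescence drop marks cytotoxic hits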
Procedure, shortened: as §1

[5] = qHTS of pediatric cancer cell lines to identify multiple opportunities for drug repurposing: Confirmatory screen for LAN-5 cells (AID 1347113); further: nearly all actives have a fitted effect of over 65% in size; further: potency means the concentration at half of the fitted maximal effect
Procedure, shortened: as §2

[6] = qHTS of pediatric cancer cell lines to identify multiple opportunities for drug repurposing: Confirmatory screen for DAOY cells (AID 1347114); further: nearly all actives have a fitted effect of over 65% in size; further: potency means the concentration at half of the fitted maximal effect; on activity change, negative = cytotoxic: on the % scale 0 is the no-effect control and ±100 the full control effect
Procedure, shortened: (§3)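 Viability measured as metabolically active cells via CellTiter-Glo luminescence following 48 hours of compound exposure, 11-point dilutions in confirmatory testing. 500-1,000 cells/well plated 5 hours before dosing; controls were DMSO and 2.3 µM bortezomib.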

[7] = qHTS of pediatric cancer cell lines to identify multiple opportunities for drug repurposing: Confirmatory screen for NB-EBc1 cells (AID 1347115);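 further: cells exposed to compound for 48 h before the viability read; nearly all actives have a fitted effect of over 45% in size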; further: potency means the concentration at half of the fitted maximal effect
Procedure, shortened: as §2

[8] = qHTS of pediatric cancer cell lines to identify multiple opportunities for drug repurposing: Confirmatory screen for Rh18 cells (AID 1347125); further: nearly all actives have a fitted effect of over 55% in size; further: potency means the concentration at half of the fitted maximal effect; on activity change, negative = cytotoxic: on the % scale 0 is the no-effect control and ±100 the full control effect
Procedure, shortened: as §2

[9] = qHTS of pediatric cancer cell lines to identify multiple opportunities for drug repurposing: Confirmatory screen for Rh30 cells (AID 1347126); further: nearly all actives have a fitted effect of over 55% in size; further: potency means the concentration at half of the fitted maximal effect; on activity change, negative = cytotoxic: on the % scale 0 is the no-effect control and ±100 the full control effect
Procedure, shortened: as §2

[10] = qHTS of pediatric cancer cell lines to identify multiple opportunities for drug repurposing: Confirmatory screen for A673 cells (AID 1347110);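 further: cells exposed to compound for 48 h before the viability read; nearly all actives have a fitted effect of over 65% in size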; further: potency means the concentration at half of the fitted maximal effect
Procedure, shortened: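 qHTS titration format: primary MIPE 0.78 nM-46 µM (11 pts), NPC 0.59 nM-46 µM; confirmation 11 pts. 48 h, CTG luminescence.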

[11] = qHTS of pediatric cancer cell lines to identify multiple opportunities for drug repurposing: Confirmatory screen for SJ-GBM2 cells (AID 1347116); further: nearly all actives have a fitted effect of over 60% in size; further: potency means the concentration at half of the fitted maximal effect;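 on activity change, negative = cytotoxic: plate controls were DMSO for no effect and bortezomib for full effect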
Procedure, shortened: as §3

[12] = qHTS of pediatric cancer cell lines to identify multiple opportunities for drug repurposing: Confirmatory screen for RD cells (AID 1347124);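 further: cells exposed to compound for 48 h before viability readout; on the % scale 0 is the no-effect control and ±100 the full control effect; nearly all actives have a fitted effect of over 65% in size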
Procedure, shortened: as §2

[13] = qHTS of pediatric cancer cell lines to identify multiple opportunities for drug repurposing: Confirmatory screen for NB1643 cells (AID 1347109); further: nearly all actives have a fitted effect of over 45% in size; further: potency means the concentration at half of the fitted maximal effect;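 on activity change, negative = cytotoxic: plate controls were DMSO for no effect and bortezomib for full effect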
Procedure, shortened: as §2

[14] = qHTS of pediatric cancer cell lines to identify multiple opportunities for drug repurposing: Confirmatory screen for BT-37 cells (AID 1347117); further: nearly all actives have a fitted effect of over 55% in size; further: potency means the concentration at half of the fitted maximal effect;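 on activity change, negative = cytotoxic: plate controls were DMSO for no effect and bortezomib for full effect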
Procedure, shortened: as §2

[15] = qHTS of pediatric cancer cell lines to identify multiple opportunities for drug repurposing: Confirmatory screen for TC32 cells (AID 1347118); further: potency means the concentration at half of the fitted maximal effect
Procedure, shortened: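 TC32 cells, 500-1,000/well in growth medium, compound-treated 48 h at 37 °C; viability from CellTiter-Glo luminescence. Primary screen: MIPE 11-point (0.78 nM–46 µM final), NPC 8-point (0.59 nM–46 µM final); confirmatory at 11-point dilutions.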

[16] = qHTS of pediatric cancer cell lines to identify multiple opportunities for drug repurposing: Confirmatory screen for Saos-2 cells (AID 1347127); further: nearly all actives have a fitted effect of over 60% in size; further: potency means the concentration at half of the fitted maximal effect;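 on activity change, negative = cytotoxic: plate controls were DMSO for no effect and bortezomib for full effect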
Procedure, shortened: as §2

[17] = qHTS of pediatric cancer cell lines to identify multiple opportunities for drug repurposing: Confirmatory screen for OHS-50 cells (AID 1347128); further: potency means the concentration at half of the fitted maximal effect
Procedure, shortened: as §2

[18] = qHTS of pediatric cancer cell lines to identify multiple opportunities for drug repurposing: Confirmatory screen for SK-N-MC cells (AID 1347111);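 further: potency means the concentration at half of the fitted maximal effect; cells exposed to compound for 48 h before the readout; nearly all actives have a fitted effect of over 70% in size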
Procedure, shortened: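 Metabolically active cells were quantified by ATP-dependent luminescence (CellTiter-Glo, 15 min at room temperature) following 48 h treatment. Cells had been plated at 500-1,000 per well and settled for 5 h beforehand.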

C[C@@H]1CN(CCCn2c3ccccc3c3ccccc32)C[C@H](C)N1
active: Potency [5] 32.9 µM | Potency [6] 20.8 µM | Potency [7] 14.7 µM | Potency [8] 26.1 µM | Potency [9] 26.1 µM
inactive: Potency [1] | Potency [2] | Potency [3] | Potency [4]

COc1cc(OC)cc(OC)c1
inactive: Potency [1] | Potency [2] | Potency [3] | Potency [4]

C[C@@H]1C[C@H]2[C@@H]3C[C@H](F)C4=CC(=O)C(Cl)=C[C@]4(C)[C@@]3(F)[C@@H](O)C[C@]2(C)[C@@]1(O)C(=O)CO
inactive: Potency [1] | Potency [2] | Potency [3] | Potency [4] | Potency [10] | Potency [6]
active: Potency [8] 26.1 µM

CC(=O)[C@H]1CC[C@H]2[C@@H]3C[C@H](C)C4=CC(=O)CC[C@]4(C)[C@H]3[C@@H](O)C[C@]12C
inactive: Potency [1] | Potency [2] | Potency [3] | Potency [4] | Potency [10] | Potency [5] | Potency [11] | Potency [12] | Potency [8] | Potency [9]

Oc1cc(O)c2c(c1)O[C@H](c1ccc(O)c(O)c1)[C@H](O)C2
inactive: Potency [1] | Potency [2] | Potency [3] | Potency [4]

CC1(C)O[C@@H]2C[C@H]3[C@@H]4C[C@H](F)C5=CC(=O)C=C[C@]5(C)[C@H]4[C@@H](O)C[C@]3(C)[C@]2(C(=O)CO)O1
inactive: Potency [1] | Potency [2] | Potency [3] | Potency [4]

CC1(C)O[C@@H]2C[C@H]3[C@@H]4CCC5=CC(=O)CC[C@]5(C)[C@@]4(F)[C@@H](O)C[C@]3(C)[C@]2(C(=O)CCl)O1
inactive: Potency [1] | Potency [2] | Potency [3] | Potency [4] | Potency [13] | Potency [10] | Potency [6] | Potency [7] | Potency [11] | Potency [14] | Potency [15] | Potency [12] | Potency [8] | Potency [9] | Potency [16] | Potency [17]

CC(=O)OCC(=O)[C@@]1(O)[C@H](C)C[C@H]2[C@@H]3CCC4=CC(=O)C=C[C@]4(C)[C@@]3(F)[C@@H](O)C[C@@]21C
inactive: Potency [1] | Potency [2] | Potency [3] | Potency [7]
active: Potency [13] 20.8 µM | Potency [10] 9.27 µM | Potency [18] 29.3 µM | Potency [15] 18.5 µM

O=C1c2ccccc2C(=O)C1c1ccccc1
inactive: Potency [1] | Potency [2] | Potency [3] | Potency [4]

CC(=O)OCC(=O)[C@@]12N=C(C)O[C@@H]1C[C@H]1[C@@H]3CCC4=CC(=O)C=C[C@]4(C)[C@H]3[C@@H](O)C[C@@]12C
inactive: Potency [1] | Potency [2] | Potency [3] | Potency [4] | Potency [6]
active: Potency [13] 2.33 µM | Potency [10] 0.293 µM | Potency [18] 0.261 µM | Potency [5] 1.47 µM | Potency [11] 1.04 µM | Potency [14] 657 nM | Potency [15] 0.369 µM | Potency [16] 737 nM | Potency [17] 1.31 µM

CC(Cc1cccc(C(F)(F)F)c1)NCCOC(=O)c1ccccc1 (configuration not stated)
inactive: Potency [1] | Potency [2] | Potency [3] | Potency [4]

C[C@]12C=CC(=O)C=C1CC[C@@H]1[C@@H]2[C@@H](O)C[C@@]2(C)[C@H]1CC[C@]2(O)C(=O)CO
inactive: Potency [1] | Potency [2] | Potency [3] | Potency [4] | Potency [6] | Potency [7] | Potency [11] | Potency [14] | Potency [12] | Potency [8] | Potency [9] | Potency [16] | Potency [17]
active: Potency [15] 26.1 µM

CCC(=O)c1c(O)cc(O)cc1O
inactive: Potency [1] | Potency [2] | Potency [3] | Potency [4]

C[C@]12CC[C@H]3[C@@H](CCC4=CC(=O)CC[C@@]43C)[C@@H]1CC[C@@H]2C(=O)CO
inactive: Potency [1] | Potency [2] | Potency [3] | Potency [4]

C=C1C(=C/C=C2\CCC[C@]3(C)[C@@H]([C@H](C)/C=C/[C@@H](O)C4CC4)CC[C@@H]23)C[C@@H](O)C[C@@H]1O
inactive: Potency [1] | Potency [3] | Potency [4]

CC(=O)OCC(=O)NCCCOc1cccc(CN2CCCCC2)c1
inactive: Potency [1] | Potency [3] | Potency [4]

O=C1OCCN1/N=C/c1ccc([N+](=O)[O-])o1
inactive: Potency [1] | Potency [3] | Potency [4]

Cc1cccc(C)c1NC(=O)CN1CCN(CCCC(c2ccc(F)cc2)c2ccc(F)cc2)CC1
inactive: Potency [1] | Potency [3]

Cc1cc(O)c(C(C)C)cc1Cl
inactive: Potency [1] | Potency [3]

CCn1cc(C(=O)O)c(=O)c2cnc(N3CCCC3)nc21
inactive: activity change, negative = cytotoxic [1] -14.9% [at 9.22 µM] | activity change, negative = cytotoxic [3] 8.92% [at 9.22 µM] | activity change, negative = cytotoxic [4] 12.6% [at 9.22 µM]

Cc1ccc(Nc2c(F)cccc2Cl)c(CC(=O)O)c1
inactive: Potency [1] | Potency [3] | Potency [4]

CN(C)C(=S)SC(=S)N(C)C
inactive: Potency [6] | Potency [11] | Potency [17]
active: Potency [1] 4.22 µM | Potency [2] 1.19 µM | Potency [4] 944 nM | Potency [13] 9.27 µM | Potency [10] 2.61 µM | Potency [18] 2.93 µM | Potency [5] 3.69 µM | Potency [14] 3690 nM | Potency [15] 3.69 µM | Potency [8] 5.22 µM | Potency [9] 4.14 µM

CN=C(NC#N)Nc1ccc(C2=NNC(=O)CC2C)cc1 (configuration not stated)
inactive: Potency [1] | Potency [3] | Potency [4]

COc1cccc(CCc2ccccc2OCC(CN(C)C)OC(=O)CCC(=O)O)c1 (configuration not stated)
inactive: Potency [1] | Potency [3] | Potency [4]

CCCCC1=NC2(CCCC2)C(=O)N1Cc1ccc(-c2ccccc2-c2nn[nH]n2)cc1
inactive: Potency [1] | Potency [3]

O=C(O)CNC(=O)c1ccccc1
inactive: Potency [1] | Potency [3] | Potency [4]

CCOC(=O)[C@H](CCc1ccccc1)N[C@@H](C)C(=O)N1Cc2ccccc2C[C@H]1C(=O)O
inactive: Potency [1] | Potency [3]

C[C@H]1[C@H](NC(=O)/C(=N/OC(C)(C)C(=O)O)c2csc(N)n2)C(=O)N1S(=O)(=O)O (stereo in doubt)
inactive: Potency [1] | Potency [3]

CCN1CCN(c2cc3c(cc2F)c(=O)c(C(=O)O)cn3C2CC2)CC1
inactive: Potency [1] | Potency [3] | Potency [4]
